From ChEMBL document CHEMBL3988442, “University of Dundee, Small-Polar-MMV Screening Library” (2021)
For part of these data: Potency and affinity values are given separately.

How the values were obtained:
Set-up in all cases: scale not given: direction of the effect not stated beside the values
[1] = target: Protein translocase subunit SecA (Escherichia coli (strain K12)) (UniProt P10408); assay: Assay to Identify E. coli SecA ATPase Inhibitors; format: functional; conditions: 30 µM
[2] = target: T1, Ubiquitin-activating enzyme e1, putative (Leishmania donovani (strain BPK282A1)) (UniProt E9BSI1); assay: Leishmania donovani Ubiquitin Activating Enzyme (LdE1); format: functional; conditions: 30 µM
T1 sequence (whole entry): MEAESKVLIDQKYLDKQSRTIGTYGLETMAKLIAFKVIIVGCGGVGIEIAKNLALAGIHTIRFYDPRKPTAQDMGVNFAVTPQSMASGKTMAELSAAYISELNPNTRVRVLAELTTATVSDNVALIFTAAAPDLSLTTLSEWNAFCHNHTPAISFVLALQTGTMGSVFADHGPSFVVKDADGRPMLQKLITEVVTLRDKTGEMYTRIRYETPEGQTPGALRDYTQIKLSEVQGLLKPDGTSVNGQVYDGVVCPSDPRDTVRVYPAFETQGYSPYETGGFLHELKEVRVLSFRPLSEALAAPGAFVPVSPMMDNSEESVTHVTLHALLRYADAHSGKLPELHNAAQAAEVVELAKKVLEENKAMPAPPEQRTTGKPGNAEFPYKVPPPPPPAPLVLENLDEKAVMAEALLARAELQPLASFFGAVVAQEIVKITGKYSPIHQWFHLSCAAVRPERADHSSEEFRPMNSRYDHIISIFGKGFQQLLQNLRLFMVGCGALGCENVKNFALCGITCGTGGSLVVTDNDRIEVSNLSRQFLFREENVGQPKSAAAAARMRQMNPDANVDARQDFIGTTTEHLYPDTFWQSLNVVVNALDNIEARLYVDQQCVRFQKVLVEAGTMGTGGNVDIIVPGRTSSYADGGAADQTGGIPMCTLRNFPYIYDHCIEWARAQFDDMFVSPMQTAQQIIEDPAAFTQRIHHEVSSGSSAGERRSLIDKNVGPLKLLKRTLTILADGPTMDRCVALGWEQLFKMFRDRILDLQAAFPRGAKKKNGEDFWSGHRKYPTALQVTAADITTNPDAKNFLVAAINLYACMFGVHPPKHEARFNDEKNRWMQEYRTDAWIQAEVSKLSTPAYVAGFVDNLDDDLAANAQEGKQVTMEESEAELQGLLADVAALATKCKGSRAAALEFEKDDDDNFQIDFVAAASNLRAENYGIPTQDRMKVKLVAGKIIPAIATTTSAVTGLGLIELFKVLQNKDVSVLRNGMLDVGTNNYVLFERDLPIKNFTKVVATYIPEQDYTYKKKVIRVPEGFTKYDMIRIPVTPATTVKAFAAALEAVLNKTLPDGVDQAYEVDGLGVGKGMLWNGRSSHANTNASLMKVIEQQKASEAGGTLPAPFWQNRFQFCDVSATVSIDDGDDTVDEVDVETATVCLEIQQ

[3] = target: AMP-activated protein kinase, AMPK (Homo sapiens) (UniProt P54646+O43741+P54619+Q9UGJ0+Q9Y478+Q13131+Q9UGI9); assay: AMP-dependent Kinase enzyme assay. An in vitro enzyme assay that detects ADP turnover that is directly proportional to AMPK activity. This uses naive AMPK that is activated during the assay with MK-8722; format: functional; conditions: 30 µM
[4] = target: Sialic acid-binding Ig-like lectin 9 (Homo sapiens) (UniProt Q9Y336); assay: Hs-Siglec9 ALPHAscreen SOP 20170721; conditions: 10 µM
Trypanosoma cruzi = assay: Trypanosoma cruzi phosphomannomutase and mannose-1-phosphate guanylyltransferase assay; format: functional; conditions: 10 µM
[5] = target: T2, Arginase-2, mitochondrial (Homo sapiens) (UniProt P78540); assay: in vitro enzyme assay to detect the production of urea directly proportional to the activity of Arginase II; format: functional; conditions: 33.3 µM; also: in the data most compounds retested in dose-response had high values
T2 sequence (whole entry): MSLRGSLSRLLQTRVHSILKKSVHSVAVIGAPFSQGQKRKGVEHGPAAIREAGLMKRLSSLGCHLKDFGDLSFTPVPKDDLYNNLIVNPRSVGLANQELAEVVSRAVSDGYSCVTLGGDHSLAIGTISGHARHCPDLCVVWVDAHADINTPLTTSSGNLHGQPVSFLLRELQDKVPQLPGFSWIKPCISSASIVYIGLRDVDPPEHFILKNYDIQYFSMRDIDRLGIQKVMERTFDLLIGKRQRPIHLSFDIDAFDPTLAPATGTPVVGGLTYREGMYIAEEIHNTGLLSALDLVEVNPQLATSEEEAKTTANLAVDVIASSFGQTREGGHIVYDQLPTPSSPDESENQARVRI

[6] = target: T3, Proteasome subunit beta (Trypanosoma cruzi) (UniProt O96673); assay: Trypanosoma cruzi proteasome chymotrypsin-like activity (TcProtChymo) assay.; also: in the data most compounds retested in dose-response had high values; format: functional; conditions: 9.37 µM
T3 sequence (whole entry): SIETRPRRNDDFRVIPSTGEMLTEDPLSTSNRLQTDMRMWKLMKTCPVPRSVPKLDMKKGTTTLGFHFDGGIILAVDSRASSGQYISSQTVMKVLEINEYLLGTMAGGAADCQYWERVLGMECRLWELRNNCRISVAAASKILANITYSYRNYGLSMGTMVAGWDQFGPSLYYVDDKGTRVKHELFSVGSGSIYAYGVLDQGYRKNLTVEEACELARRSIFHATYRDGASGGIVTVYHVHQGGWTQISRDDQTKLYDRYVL

Homo sapiens = species on record: Homo sapiens; assay: To identify inhibition of the IFN signalling (Jak-Stat) pathway via expression of an eGFP reporter gene under the control of an IFN-stimulated response element (ISRE) containing MxA promoter.; format: functional; conditions: 30 µM
[7] = target: T4, Tyrosyl-tRNA synthetase, putative (Trypanosoma cruzi (strain CL Brener)) (UniProt Q4DSP6); assay: Trypanosoma cruzi tyrosyl tRNA synthetase (TcYRS) _High Tyrosine SOP; format: functional; conditions: 30 µM; also: in the data most compounds retested in dose-response had high values
T4 sequence (whole entry): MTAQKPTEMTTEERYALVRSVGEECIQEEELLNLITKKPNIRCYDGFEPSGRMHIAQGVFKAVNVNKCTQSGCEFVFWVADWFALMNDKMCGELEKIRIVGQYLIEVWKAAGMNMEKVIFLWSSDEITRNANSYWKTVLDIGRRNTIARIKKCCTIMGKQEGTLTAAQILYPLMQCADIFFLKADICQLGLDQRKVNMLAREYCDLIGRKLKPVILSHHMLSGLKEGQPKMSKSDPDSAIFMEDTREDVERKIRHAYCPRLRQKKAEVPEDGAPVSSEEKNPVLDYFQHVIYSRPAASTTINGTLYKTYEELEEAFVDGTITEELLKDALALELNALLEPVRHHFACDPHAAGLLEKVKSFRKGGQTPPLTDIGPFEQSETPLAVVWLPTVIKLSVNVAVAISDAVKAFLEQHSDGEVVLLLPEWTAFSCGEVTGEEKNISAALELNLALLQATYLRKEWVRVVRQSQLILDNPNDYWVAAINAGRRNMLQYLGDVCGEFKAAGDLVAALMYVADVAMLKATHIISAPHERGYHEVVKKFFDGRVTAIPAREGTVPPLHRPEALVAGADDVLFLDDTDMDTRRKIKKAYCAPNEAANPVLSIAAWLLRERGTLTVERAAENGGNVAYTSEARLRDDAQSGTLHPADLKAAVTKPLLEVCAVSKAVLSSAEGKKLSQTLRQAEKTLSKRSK

[8] = target: T4, Tyrosyl-tRNA synthetase, putative (Trypanosoma cruzi (strain CL Brener)); assay: Trypanosoma cruzi tyrosyl tRNA synthetase (TcYRS) SOP; format: functional; conditions: 30 µM
[9] = target: Chromo domain-containing protein 1 (Saccharomyces cerevisiae (strain ATCC 204508 / S288c) (Baker's yeast)) (UniProt P32657); assay: ScCHD-1 Enzyme Inhibition Assay; format: functional; conditions: 30 µM; also: in the data most compounds retested in dose-response had high values
Chain of Chromo domain-containing protein 1 (Saccharomyces cerevisiae (strain ATCC 204508 / S288c) (Baker's yeast)) (P32657 whole entry, the tested form may be a part): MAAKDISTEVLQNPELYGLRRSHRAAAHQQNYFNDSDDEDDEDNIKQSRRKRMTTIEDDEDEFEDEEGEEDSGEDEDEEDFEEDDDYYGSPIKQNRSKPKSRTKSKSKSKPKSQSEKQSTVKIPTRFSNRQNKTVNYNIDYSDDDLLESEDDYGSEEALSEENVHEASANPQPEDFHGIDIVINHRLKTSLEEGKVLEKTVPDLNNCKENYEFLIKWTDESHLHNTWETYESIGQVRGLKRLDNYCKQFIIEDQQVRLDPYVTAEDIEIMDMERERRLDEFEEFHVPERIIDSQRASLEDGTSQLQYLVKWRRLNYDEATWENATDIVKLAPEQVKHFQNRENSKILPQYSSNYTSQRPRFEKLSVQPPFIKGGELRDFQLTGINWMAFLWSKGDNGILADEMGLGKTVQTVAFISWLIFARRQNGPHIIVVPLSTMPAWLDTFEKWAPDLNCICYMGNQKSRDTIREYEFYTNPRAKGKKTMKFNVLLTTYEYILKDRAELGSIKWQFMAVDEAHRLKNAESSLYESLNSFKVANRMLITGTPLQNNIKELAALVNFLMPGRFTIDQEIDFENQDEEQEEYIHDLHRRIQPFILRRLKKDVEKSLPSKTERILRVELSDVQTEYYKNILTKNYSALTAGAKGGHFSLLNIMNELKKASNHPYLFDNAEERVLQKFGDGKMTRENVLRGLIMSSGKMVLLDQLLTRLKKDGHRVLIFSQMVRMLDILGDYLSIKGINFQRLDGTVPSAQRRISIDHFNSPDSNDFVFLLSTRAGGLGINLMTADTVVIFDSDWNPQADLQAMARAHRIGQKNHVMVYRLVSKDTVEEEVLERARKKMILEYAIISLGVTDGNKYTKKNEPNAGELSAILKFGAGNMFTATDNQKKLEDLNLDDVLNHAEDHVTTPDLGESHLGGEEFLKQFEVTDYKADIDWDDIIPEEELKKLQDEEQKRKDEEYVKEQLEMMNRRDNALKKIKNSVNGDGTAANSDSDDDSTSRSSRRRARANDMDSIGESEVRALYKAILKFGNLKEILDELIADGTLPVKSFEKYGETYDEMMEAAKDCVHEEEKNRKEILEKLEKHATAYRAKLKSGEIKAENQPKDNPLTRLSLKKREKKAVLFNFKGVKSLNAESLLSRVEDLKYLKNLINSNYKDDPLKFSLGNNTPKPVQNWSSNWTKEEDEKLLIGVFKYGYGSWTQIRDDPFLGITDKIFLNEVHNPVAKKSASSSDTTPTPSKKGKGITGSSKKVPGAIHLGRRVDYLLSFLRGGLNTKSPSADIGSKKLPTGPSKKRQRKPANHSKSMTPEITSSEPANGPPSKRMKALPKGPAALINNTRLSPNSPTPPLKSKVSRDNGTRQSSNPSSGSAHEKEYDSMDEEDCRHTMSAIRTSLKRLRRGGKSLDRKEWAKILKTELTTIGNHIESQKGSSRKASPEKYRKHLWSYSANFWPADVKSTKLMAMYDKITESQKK

Chain of Protein translocase subunit SecA (Escherichia coli (strain K12)) (P10408 whole entry): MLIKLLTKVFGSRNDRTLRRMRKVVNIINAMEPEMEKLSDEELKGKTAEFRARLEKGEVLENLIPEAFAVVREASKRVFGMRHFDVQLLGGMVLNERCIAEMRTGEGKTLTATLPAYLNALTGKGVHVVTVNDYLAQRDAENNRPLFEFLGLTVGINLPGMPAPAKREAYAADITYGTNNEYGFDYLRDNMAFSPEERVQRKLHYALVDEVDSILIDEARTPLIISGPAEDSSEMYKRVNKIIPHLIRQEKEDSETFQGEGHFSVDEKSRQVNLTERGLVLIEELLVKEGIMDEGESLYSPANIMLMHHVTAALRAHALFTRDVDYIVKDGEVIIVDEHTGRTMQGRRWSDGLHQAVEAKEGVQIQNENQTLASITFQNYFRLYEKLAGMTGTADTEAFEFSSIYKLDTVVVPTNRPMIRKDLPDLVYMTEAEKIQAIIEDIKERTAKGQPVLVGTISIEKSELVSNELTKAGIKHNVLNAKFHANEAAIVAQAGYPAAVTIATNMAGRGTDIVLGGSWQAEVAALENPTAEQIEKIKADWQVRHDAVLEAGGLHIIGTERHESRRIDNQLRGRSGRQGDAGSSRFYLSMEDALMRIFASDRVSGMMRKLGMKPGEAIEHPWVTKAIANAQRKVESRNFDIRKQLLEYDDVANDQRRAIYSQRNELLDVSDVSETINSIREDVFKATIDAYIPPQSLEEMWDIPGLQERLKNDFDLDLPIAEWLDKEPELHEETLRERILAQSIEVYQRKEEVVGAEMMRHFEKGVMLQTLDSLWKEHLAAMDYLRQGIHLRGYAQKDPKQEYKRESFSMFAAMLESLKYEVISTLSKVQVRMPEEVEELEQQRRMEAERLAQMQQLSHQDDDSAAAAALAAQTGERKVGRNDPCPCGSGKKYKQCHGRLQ
Chain of Sialic acid-binding Ig-like lectin 9 (Homo sapiens) (Q9Y336 whole entry): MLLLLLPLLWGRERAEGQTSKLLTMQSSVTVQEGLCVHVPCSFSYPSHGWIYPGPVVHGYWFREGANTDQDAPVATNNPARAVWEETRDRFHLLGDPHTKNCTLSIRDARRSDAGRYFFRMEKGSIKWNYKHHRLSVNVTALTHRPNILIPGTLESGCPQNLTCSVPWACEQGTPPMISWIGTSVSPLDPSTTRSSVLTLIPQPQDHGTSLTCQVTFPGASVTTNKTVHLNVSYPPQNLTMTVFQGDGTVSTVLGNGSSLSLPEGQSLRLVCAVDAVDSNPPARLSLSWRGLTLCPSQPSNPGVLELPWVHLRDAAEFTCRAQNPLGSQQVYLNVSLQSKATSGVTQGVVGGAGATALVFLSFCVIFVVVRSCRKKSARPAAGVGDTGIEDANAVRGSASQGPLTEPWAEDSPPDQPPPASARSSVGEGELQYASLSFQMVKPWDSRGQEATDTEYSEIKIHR

| SMILES | Percent Effect [1] [%] | Percent Effect [2] [%] | Percent Effect [3] [%] | Percent Effect [4] [%] | Percent Effect (Trypanosoma cruzi) [%] | Percent Effect [5] [%] | Percent Effect [6] [%] | Percent Effect (Homo sapiens) [%] | Percent Effect [7] [%] | Percent Effect [8] [%] | Percent Effect [9] [%] |
| --- | --- | --- | --- | --- | --- | --- | --- | --- | --- | --- | --- |
| Cc1ccc2nc(C3CCN(CCO)CC3)nn2c1 | 1.65 | 10.7 | 6.44 | 9.27 | -2.51 | -59.7 | 4.79 | 23.1 | 2.08 | 10 | -0.68 |
| O=C(NCC1CC1)Nc1cnc2cc(Cl)ccc2c1O | -4.33 | 12.2 | 4.52 | -10.8 | -2.57 | -1.62 | 8.89 | 8.61 | -1.07 | -1.3 | -6.64 |
| CCNC(=O)NC(=O)CSC(C)c1c(F)cccc1F (stereo unspecified) | -5.95 | 2.67 | 1.21 | -3.31 | -5.55 | -4.17 | 22.3 | 10.5 | 0.546 | -1.24 | -6.68 |
| O=C(CCNS(=O)(=O)c1ccccc1)NCc1ccoc1 | -5.05 | 5.33 | -0.901 | 7.78 | 7.11 | -0.521 | 12 | 12.9 | 8.2 | 16.1 | -4.93 |
| CCN1CC2(CC1=O)CN(C(=O)c1ccco1)CCN(C(=O)N(C)C)C2 (stereo unspecified) | -0.623 | 5.48 | -1.36 | 5.48 | -2.18 | -8.78 | 12.6 | 6.21 | 6.25 | 1.24 | -1.51 |
| CC(C)CN1Cc2c(C(=O)N(C)C)ncn2-c2ccccc2S1(=O)=O | -3.52 | 5.41 | -2.12 | -3.11 | -2.83 | 0.319 | 11.6 | -4.16 | 3.24 | 15.4 | 0.625 |
| CS(=O)(=O)NCCCN1CCCC1Cc1ccccc1 (stereo unspecified) | -4.3 | 0 | -5.49 | 11.9 | 3.49 | -3.42 | 9.09 | 13 | 5.42 | 16.5 | -3.37 |
| CC(=O)c1cc(CN2C[C@H]3CC[C@@H]2CN(S(=O)(=O)N(C)C)C3)cs1 | -5.56 | 15.3 | -10.7 | 36 | 7.68 | 6.18 | 5.96 | 4.65 | 7.37 | 10.3 | -3.04 |
| c1ccc(-c2cnc(CN3CCCC3Cn3cncn3)o2)cc1 (stereo unspecified) | -2.46 | 5.06 | -0.0232 | -1.55 | -2.93 | 2.66 | -0.737 | 10.6 | 7.39 | 13.9 | -8.4 |
| Cc1noc(C)c1-c1cccc(CC2CCN(C(=O)CCC(=O)O)C2)n1 (stereo unspecified) | -2.58 | 6.76 | 5.24 | 4.95 | 3.16 | 0.696 | 3.28 | -7.92 | 1.07 | 3.9 | -9.71 |
| CC1CN=C(N2CCN(C(=O)Nc3nc(-c4ccccc4)ns3)CC2)S1 (stereo unspecified) | -9.42 | -5.41 | 7.75 | -5.9 | -2.25 | -3.23 | 3.35 | 38.4 | -2.15 | -6.17 | -0.289 |
| CN(C)CCNC(=O)CNC(=O)N1CCc2c([nH]c3ccc(Cl)cc23)C1 | -4.87 | -1.33 | 9.82 | 0.772 | -2.55 | -9.33 | 0.185 | -14.7 | -1.06 | -7.69 | -0.829 |
| O=C(NC1CCCC1)[C@@H]1CN(Cc2nccs2)C[C@H]2OCC[C@H]21 | -5.51 | 2.67 | -3.12 | -3.59 | -1.77 | 1.63 | -3.26 | 21.4 | 3.19 | -3.85 | 7.18 |
| CN(C)C(=O)C1CN(Cc2cscn2)CCN(S(C)(=O)=O)C1 (stereo unspecified) | -11.5 | 17.6 | -0.331 | 3.06 | 1.98 | -1.16 | 6.55 | 2.48 | 7.53 | 19.5 | -22.4 |
| COCC1CC2(CCN(C(=O)c3ccc(OC)c(Cl)c3)CC2)CO1 (stereo unspecified) | 4.75 | 15.6 | -2.46 | -7.51 | -5.82 | 9.68 | 13.8 | 15.9 | -1.06 | 3.85 | -9.46 |
| Cc1cc(=O)n(CC(=O)Nc2ccc(C(N)=O)cc2)nc1C | -0.496 | 0 | -2.6 | 15.7 | 3.67 | 0.952 | 11.6 | 4.44 | 1.59 | 9.76 | -0.0727 |
| Cc1c(NC(=O)NCC(C)N2CCOCC2)cccc1OC(F)F (stereo unspecified) | -4.46 | 8.11 | 0.188 | 0.607 | 0.391 | 2.5 | 8.03 | -7.17 | 14.8 | -3.66 | -5.4 |
| CNS(=O)(=O)c1ccc(C(=O)N2CCCC2c2cnn(C)c2)o1 (stereo unspecified) | -2.43 | 7.89 | -0.508 | -1.15 | 8.12 | 0.719 | -0.761 | 1.2 | 1.48 | 6.17 | -6.23 |
| Cc1csc(N2CCN(C(=O)CCC(=O)c3ccc(C)s3)CC2)n1 | -3.76 | 8.11 | -7.25 | 1.58 | 1.79 | -12.4 | 13.5 | 23 | 7.39 | 25.9 | 17.6 |
| Cc1nc(C)n(CC2CCCN(c3ncnc4ccsc34)C2)n1 (stereo unspecified) | -0.224 | 10.8 | 4.37 | -5.33 | -7.08 | 1.2 | 14.2 | 73.4 | 6.4 | 16.1 | -6.75 |
| CCc1noc(CN2CCCC2c2noc(C3CC3)n2)n1 (stereo unspecified) | 0.214 | 21.6 | -11.2 | -6.88 | 3.68 | -10 | 12.8 | 19.7 | 9.36 | 18.5 | -9.57 |
